From PubChem BioAssay AID2782 (National Center for Advancing Translational Sciences (NCATS), 2010)
Inconclusive results are not listed. Where a call stands in place of a potency, no number is given. Activity calls are given as the source filed them. Calls follow the shape of the dose curve; as a rule, active = well fitted inhibition curve with a large enough effect in the polarisation, with a control signal flat (not every such curve was filed as active); inconclusive = small, poorly fitted or top-dose-only effect, or effect the other way, or a change in a side signal; inactive = no such curve, though single readings can be large or run the other way; the % refers to the polarisation.
Potency is read from the fitted curve at half-maximal effect.

Test: Confirmation of Inhibitors Targeting the Menin-MLL Interaction in MLL Related Leukemias: Competition With Texas Red Labeled MLL-derived Mutant Peptide
Conditions: fluorescence polarization, Texas Red MLL peptide displacement; series mostly up to 94.6 µM
Summary of the method: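 FP competition using menin at 200 nM with Texas Red-labeled mutant MLL peptide (50 nM) plus fluorescein MLL-w.t. peptide (25 nM) in 50 mM Tris-HCl pH 7.5, 50 mM NaCl, 1 mM DTT, 0.05% BSA; compound added, 1 hr ambient; polarization read per label.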
For `Cc1ccc(NS(=O)(=O)c2csc(C(N)=O)c2)cc1C`, the Potency was “inactive”.
For `CCC(C)CCCCC(=O)N[C@@H](CCN)C(=O)N[C@H](C(=O)N[C@@H](CCN)C(=O)N[C@H]1CCNC(=O)C([C@@H](C)O)NC(=O)[C@@H](CCN)NC(=O)[C@H](CCN)NC(=O)[C@H](CC(C)C)NC(=O)[C@@H](CC(C)C)NC(=O)[C@H](CCN)NC1=O)[C@@H](C)O` (some centres undefined), the Potency was 7.94 µM (active).
For `CCn1ncc(C(=O)Nc2cc(C)on2)c1C`, the Potency was “inactive”.
In the case of `CN1CCN(CC(=O)c2ccccc2F)CC1`, the Potency is reported as “inactive”.
For `COc1ccccc1C(=O)Nc1ccccc1SC(=O)c1ccccc1OC`, the Potency was “inactive”.
For `CCCNC(=O)c1ccc2c(=O)c(O)c(C)[nH]c2c1`, the Potency was “inactive”.
In the case of `CC(c1cc2ccccc2s1)N(O)C(N)=O` (centres undefined), the Potency is reported as “inactive”.
With `Cc1cc2[nH]c3c(c[n+](C)c4ccccc34)c2cc1C` the Potency was 56.4 µM (active).
For `Cc1ccc(NC(=O)C(C)N2C(=O)c3ccccc3C2=O)c(C)c1` (centres undefined), the Potency was “inactive”.
For `O=c1cc(O)c2ccccc2n1Cc1ccccc1F`, the Potency was “inactive”.
With `CCCC(c1nnnn1Cc1cccs1)N1CCN(C2CCCC2)CC1` (centres undefined) the Potency was 112 µM (active).
In the case of `CCOC(=O)Cn1cnc2scc(-c3ccc(C)c(C)c3)c2c1=O`, the Potency is reported as “inactive”.
For `O=C(COC(=O)c1ccc(NS(=O)(=O)c2cccs2)cc1)Nc1nc2c(F)c(F)c(F)cc2s1`, the Potency was 14.2 µM (active).
In the case of `CCOC(=O)c1cnc2ccc(OC)cc2c1Nc1ccc(N2CCN(C)CC2)cc1`, the Potency is reported as 141 µM (active).
In the case of `Cc1cc(C)c2c(=O)cc(C(=O)NCc3ccccc3)oc2c1`, the Potency is reported as “inactive”.
In the case of `COc1ccc(CN2CCN(C(C)C(=O)N(C)Cc3cccc(F)c3)CC2)cc1OC` (centres undefined), the Potency is reported as “inactive”.
In the case of `NC(=O)[C@@H]1CCCNc2c(I)cc([N+](=O)[O-])cc2C(=O)N[C@@H](CCCN=C(N)N)C(=O)N[C@@H](CCCN=C(N)N)C(=O)N1`, the Potency is reported as 141 µM (active).
For `CCC(C)CCCCC(=O)NC(CCN)C(=O)NC(C(=O)NC(CCN)C(=O)NC1CCNC(=O)C(C(C)O)NC(=O)C(CCN)NC(=O)C(CCN)NC(=O)C(CC(C)C)NC(=O)C(Cc2ccccc2)NC(=O)C(CCN)NC1=O)C(C)O` (centres undefined), the Potency was 7.08 µM (active).
In the case of `COc1ccc(C)cc1N(C(=O)c1snc(C(N)=O)c1N)C(C(=O)NC1CCCC1)c1ccc(F)cc1` (centres undefined), the Potency is reported as “inactive”.
With `O=[N+]([O-])CC(c1ccccc1)P(=O)(c1ccccc1)c1ccccc1` (centres undefined) the Potency was “inactive”.
In the case of `CC(NC(=O)c1cnc2ccccc2n1)c1ccccc1` (centres undefined), the Potency is reported as “inactive”.
With `COc1ccc(OCCCn2ccnc2)cc1` the Potency was “inactive”.
For `N#Cc1ccc(Cl)cc1NC(=O)CNCc1cccs1`, the Potency was “inactive”.
In the case of `CC(CC(=O)Nc1nc2ccccc2[nH]1)n1ccnc1` (centres undefined), the Potency is reported as “inactive”.
In the case of `O=S(=O)(NCCc1c[nH]c2ccccc12)c1ccccc1`, the Potency is reported as “inactive”.
In the case of `C/C(=N\NC(=O)c1nnn(-c2nonc2N)c1C)c1ccc(-c2ccccc2)cc1`, the Potency is reported as “inactive”.
With `COc1ccc(N(C(=O)c2ccncc2)S(=O)(=O)c2ccc(Cl)cc2)cc1` the Potency was “inactive”.
With `CCC(C)C1NC(=O)C(CCNCS(=O)(=O)O)NC(=O)C(NC(=O)C(CCNCS(=O)(=O)O)NC(=O)C(NC(=O)C(CCNCS(=O)(=O)O)NC(=O)CCCCC(C)C)C(C)O)CCNC(=O)C(C(C)O)NC(=O)C(CCNCS(=O)(=O)O)NC(=O)C(CCNCS(=O)(=O)O)NC(=O)C(C(C)CC)NC1=O` (centres undefined) the Potency was “inactive”.
With `N=c1oc2ccccc2cc1-c1nc(-c2ccc(Cl)cc2)cs1` the Potency was “inactive”.
In the case of `O=C(C1=C(O)C(=O)N(CCN2CCOCC2)C1c1cccc(Br)c1)c1cccs1` (centres undefined), the Potency is reported as “inactive”.
In the case of `CCc1ccccc1NC(=O)COc1cccc(-n2cnnn2)c1`, the Potency is reported as “inactive”.
In the case of `O=C(c1cc(F)c(F)cc1Cl)N1CCN(c2ncccn2)CC1`, the Potency is reported as “inactive”.
In the case of `CCOC(=O)C1CCN(CC(O)COCc2ccccc2)CC1` (centres undefined), the Potency is reported as “inactive”.
In the case of `COc1cc(O)c(C(=O)c2ccccc2)cc1O`, the Potency is reported as “inactive”.
